Screens: PubChem BioAssay, National Center for Advancing Translational Sciences (NCATS)
Rab9 prom act: qHTS Assay for Rab9 Promoter Activators | Huh7 Rab9 promoter-luciferase reporter, luminescence, 24 h | Potency, µM (highest dose often 9.22 µM), hits mostly activators | 320,000 tested, 2.8% active; further: nearly all actives have a fitted effect of over 60% in size
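Quantitative HTS format; Huh7 Rab9-luciferase reporter cells (1500/well) receive compound 2 h post-plating, incubate 24 h at 37 °C, then get luciferase reagent for 10 min before luminescence reading.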
Luc counter: Counterscreen for Luciferase (Kinase-Glo TM) Inhibition. Kinase-Glo luciferase, ATP luminescence, 8 min. 200,000 tested, 0.28% active. Potency, µM (series often up to 38.3 µM), usual class: inhibitors. Luciferin 4-monooxygenase (Photuris pensylvanica), Q27757; further: nearly all actives have a fitted effect of over 60% in size
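Compounds were added to a substrate mix at pH 7.2 (50 mM imidazole, 10 uM ATP, within the enzyme's linear range), followed by Kinase-Glo detection reagent; luminescence was measured after 8 minutes at ambient temperature.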
FLuc counter: qHTS profiling assay for firefly luciferase inhibitor/activator using purifed enzyme and Km concentrations of substrates (counterscreen for miR-21 project); Luciferin 4-monooxygenase (Photinus pyralis), P08659; 360,000 tested, 6.9% active; purified FLuc, Km substrates, luminescence inhibition; AID 588342, 2011; Potency, µM (top dose mostly 57.5 µM), hits mostly inhibitors; further: nearly all actives have a fitted effect of over 55% in size
Target sequence (P08659 whole entry, looked up): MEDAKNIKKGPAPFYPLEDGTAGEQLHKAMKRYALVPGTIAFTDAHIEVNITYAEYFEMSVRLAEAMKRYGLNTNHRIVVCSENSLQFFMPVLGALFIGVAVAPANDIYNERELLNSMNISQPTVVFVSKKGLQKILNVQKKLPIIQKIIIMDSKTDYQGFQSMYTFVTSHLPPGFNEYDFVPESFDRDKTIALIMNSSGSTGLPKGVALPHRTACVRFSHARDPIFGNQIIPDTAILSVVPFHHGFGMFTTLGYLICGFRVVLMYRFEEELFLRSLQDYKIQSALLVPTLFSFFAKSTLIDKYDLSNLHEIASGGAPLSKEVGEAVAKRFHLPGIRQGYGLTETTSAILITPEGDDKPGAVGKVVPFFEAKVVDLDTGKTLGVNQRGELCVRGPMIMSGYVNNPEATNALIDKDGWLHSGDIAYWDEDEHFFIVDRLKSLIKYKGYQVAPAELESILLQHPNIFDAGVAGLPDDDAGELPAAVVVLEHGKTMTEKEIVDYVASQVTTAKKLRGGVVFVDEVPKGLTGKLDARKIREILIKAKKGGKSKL
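Biochemical qHTS of compounds, final roughly 60 µM downward over six points, against 10 nM purified firefly luciferase using Km concentrations of substrates (10 uM D-luciferin, 10 uM ATP) in Tris acetate pH 7.5 buffer; luminescence output.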
ELG1 genotoxic: qHTS screen for small molecules that induce genotoxicity in human embryonic kidney (HEK293T) cells expressing luciferase-tagged ELG1; Potency, µM (series often up to 46 µM), hits mostly activators; HEK293T ELG1-luciferase reporter, luminescence, 16 h; 330,000 tested, 1.3% active; AID 504466, 2011; further: nearly all actives have a fitted effect of over 60% in size
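Genotoxicity was scored as increased ELG1-luciferase reporter signal, measured by ONE-Glo luminescence (30 min, room temperature). Compound or vehicle exposure of the HEK293T reporter cells lasted 16 hr at 37°C.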
SMN2 splice up: qHTS Assay for Enhancers of SMN2 Splice Variant Expression; HEK293 SMN2-luciferase splicing reporter, luminescence, 30-36 h; Potency, µM (top dose mostly 46.1 µM), actives largely listed as activators; 210,000 tested, 2.8% active; AID 1458, 2008; further: nearly all actives have a fitted effect of over 55% in size
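HEK293 cells carry an SMN2 […]–luciferase reporter in which exon 7 inclusion puts luciferase in frame. Cells were plated 10-12 h before compound addition, then incubated 30-36 h at 37C. ONE-Glo luminescence was read; sodium butyrate at 4.5 mM final served as control.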
NPC1 prom act: qHTS Assay for NPC1 Promoter Activators; Huh7 NPC1 promoter luciferase reporter, 24 h; 320,000 tested, 2.4% active; Potency, µM (highest dose often 9.22 µM), actives largely listed as activators; further: nearly all actives have a fitted effect of over 60% in size
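Huh7 cells stably carrying NPC1 promoter–luciferase, plated in Opti-MEM with 10% FBS for 2 h, were exposed to compound in DMSO for 24 h at 37 °C; luciferase reagent was added for 10 min and luminescence read.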
Each line names hits and unclear results; the compound was inactive in the other large screens. An excerpt weighted towards active compounds, which were near 7.5% of everything screened. The call rests on the fitted dose curve; in most records, active means well fitted curve in the direction sought with a large enough effect; inconclusive means small, poorly fitted or top-dose-only effect, or another doubt; inactive means no such curve, though single readings can be large; an effect the other way counts as inactive or inconclusive.

Cc1cccc2nc(CSc3ccc(Cl)cc3)cn12	Rab9 prom act 2.2µM, FLuc counter 9.5µM, ELG1 genotoxic inconclusive, SMN2 splice up 11µM, NPC1 prom act 3.2µM
CC(C)(C)c1csc(NC(=O)Cc2cccs2)n1	FLuc counter 15µM
Cc1ccc(C(=O)Nc2cc([N+](=O)[O-])ccc2F)s1	FLuc counter inconclusive
COc1ccc(OCc2ccc(-c3nc(C#N)c(N4CCC(C(N)=O)CC4)o3)o2)cc1	none (no result: Rab9 prom act, Luc counter, ELG1 genotoxic, SMN2 splice up, NPC1 prom act)
N#Cc1c(C(F)(F)F)cc(-c2cccs2)nc1SCC(=O)Nc1ccc(F)cc1	none (no result: Rab9 prom act, Luc counter, ELG1 genotoxic, NPC1 prom act)
O=C(c1ccccc1)c1cccc(NC(=O)c2ccc(Br)o2)c1	Rab9 prom act inconclusive, FLuc counter 24µM
Cc1cccc(OCc2nnc(SCC(=O)NC3CCCCC3)n2C)c1	none (no result: Luc counter, SMN2 splice up)
Cc1ccc(C2=NN(S(C)(=O)=O)C(c3cccs3)C2)cc1 (stereo unspecified)	Rab9 prom act 3.5µM, FLuc counter 19µM, ELG1 genotoxic inconclusive, SMN2 splice up 11µM, NPC1 prom act 1.8µM
Cn1ccnc1SCC(=O)Nc1ccc(F)c([N+](=O)[O-])c1	none (no result: Luc counter, SMN2 splice up)
CCCC(=O)Nc1nnc(SCc2cc(=O)n3cccc(C)c3n2)s1	none (no result: Rab9 prom act, Luc counter, ELG1 genotoxic, SMN2 splice up, NPC1 prom act)
CN(C)S(=O)(=O)c1ccc(C(=O)NCCOc2ccccc2)cc1	Rab9 prom act 2.82µM, FLuc counter 13.5µM, ELG1 genotoxic inconclusive, SMN2 splice up 11.2µM, NPC1 prom act 3.98µM
O=C(N/N=C/c1cccc(O)c1)c1cc(-c2ccc3c(c2)OCO3)n[nH]1	FLuc counter 5.36µM
Cc1ccc(/C=N/N2CCN(c3ccccc3)CC2)cc1	Rab9 prom act 3.5µM, ELG1 genotoxic inconclusive, SMN2 splice up inconclusive, NPC1 prom act inconclusive
O=C(Oc1ccc2c3c(c(=O)oc2c1)CCCC3)c1cccs1	FLuc counter 17µM
Cc1oc(-c2ccc3c(c2)OCCO3)cc1C(=O)NC(Cc1ccccc1)C(=O)O (stereo unspecified)	FLuc counter 15µM (no result: Luc counter, SMN2 splice up)
CCCCOc1ccc(C(=O)N2CCC(c3nc4ccccc4o3)CC2)cc1	none (no result: Rab9 prom act, Luc counter, ELG1 genotoxic, SMN2 splice up, NPC1 prom act)
COc1cc(/C=N/NC(=O)c2ccoc2C)ccc1O	FLuc counter 13.5µM, SMN2 splice up inconclusive
O=C1/C(=C/c2ccc([N+](=O)[O-])cc2)CCc2ccccc21	Rab9 prom act inconclusive, FLuc counter 0.151µM, ELG1 genotoxic 7.3µM (no result: Luc counter, SMN2 splice up)
CC(=O)c1cc(-c2ccccc2)n(CCC(=O)Nc2ccc(C(C)C)cc2)c1C	none (no result: Rab9 prom act, Luc counter, ELG1 genotoxic, SMN2 splice up, NPC1 prom act)
COc1ccccc1-n1nc(-c2ccccc2)c2cnc3c(F)cc(F)cc3c21	none (no result: Rab9 prom act, Luc counter, ELG1 genotoxic, NPC1 prom act)
O=C(N/N=C/c1ccc(O)cc1)Nc1cccc2nsnc12	FLuc counter 12µM (no result: SMN2 splice up)
CCOC(=O)Cc1csc(-n2sc3ccccc3c2=O)n1	FLuc counter 9.5µM, ELG1 genotoxic inconclusive
Cc1ccc(OCC(=O)NNC(=O)c2ccco2)c(C)c1	FLuc counter 12µM (no result: Luc counter, SMN2 splice up)
Cc1ccc(N2C(=O)c3ccccc3C2Nc2ccccc2F)nc1 (stereo unspecified)	none
COc1cc(/C=N/NC(=O)c2ccccn2)ccc1OC(=O)c1cccs1	FLuc counter 13.5µM, ELG1 genotoxic inconclusive, NPC1 prom act inconclusive (no result: Luc counter, SMN2 splice up)
Cc1nc2ccn(Cc3cccnc3)c(=O)c2cc1C(=O)N1CCN(c2ccc(F)cc2)CC1	none (no result: Rab9 prom act, Luc counter, ELG1 genotoxic, SMN2 splice up, NPC1 prom act)
COc1ccc(C(O)C2=CCCC2=O)cc1 (stereo unspecified)	none (no result: Rab9 prom act, FLuc counter, ELG1 genotoxic, NPC1 prom act)
O=C(N/N=C/C(Br)=C/c1ccccc1)c1n[nH]c2c1CCC2	FLuc counter 2.7µM, ELG1 genotoxic inconclusive, SMN2 splice up 10µM, NPC1 prom act inconclusive
c1ccc(CCNc2ccccn2)nc1	none (no result: Rab9 prom act, FLuc counter, ELG1 genotoxic, NPC1 prom act)
